Source: PubChem BioAssay (NCATS)
Records with an inconclusive call do not appear. Unmarked numbers belong to inactive results. Activity calls are given as the source filed them. Calls come from the whole dose curve; as a rule, active = well fitted cell-killing curve with a large enough effect; inconclusive = small, poorly fitted or top-dose-only effect; inactive = flat fitted curve, though single readings scatter. Square brackets hold non-standard residues; d marks the D form. Peptide text beside a SMILES is read from it. * marks the point of attachment. Nva = CCC[C@H](N)C(=O)O; Cbz = O=C(OCc1ccccc1)*

Assay: Quantitative highthroughput screen to assess conditional lethalithy of P12 Ichikawa cells grown in RPMI1640 with dialyzed fetal bovine serum (RPMI+ds) (AID 1963880); note: nearly all actives have a fitted effect of over 35% in size
Conditions: ATP luminescence, 48 h; Potency: P12-Ichikawa viability; series mostly up to 45.8 µM; viability: at the top concentration
Text: Assay Provider: Jason Cantor Ph.D.
Department of Biochemistry
University of Wisconsin-Madison, Madison, WI, USA
Chemical screening studies have identified drug sensitivities across hundreds of cancer cell lines but most putative therapeutics fail to translate. Discovery and development of drug candidates in models that more accurately reflect nutrient levels in human blood is a major challenge. Here we performed high-throughput screens in conventional versus Human Plasma-Like Medium (HPLM) to identify compounds that were "missed" when screening using the artificial culture condition. Sets of conditional anticancer compounds spanned phases of clinical development and included non-oncology drugs were assessed. […] We also traced conditional phenotypes for several chemotherapeutics to availability of HPLM-specific metabolites and confirmed others for compounds whose reported targets are encoded by nonessential genes. Our findings establish generalizable strategies for exploiting conditional lethality in HPLM to reveal therapeutic candidates and mechanisms of action in cancer cells.
Described herein are the results of each viability screens against three cell lines: NOMO1 (an acute myeloid leukemia cell line); P12-Ichikawa (a T-cell acute lymphoblastic leukemia); and SEM (a B-cell ALL). Each assay was screened using 3 different cell culture media: homemade human plasma-Like medium with 10% dialyzed fetal bovine serum (HPLM+ds); RPMI1640 with 10% untreated FBS and 5mM glucose (RPMI+s); and RPMI1640 with 10% dialyzed fetal bovine serum and 5 mM glucose (RPMI+ds).
PROTOCOL TABLE (as described by Inglese J, Shamu CE and Guy RK. 2007)
SEQUENCE No. (e.g., 1, 2, 3, etc.); […] (e.g., Cells, Incubation, Reagent, etc.); VALUE and DESCRIPTION.
1; Cells; 5 uL; white, solid bottom 1536-well Greiner assay plate.
2; Compounds; 23 nL; Kalypsis pin tool (Wako USA) equipped with a 1536-well pin head to transfer to the assay plates.
3; Incubation; 48 hours; 37C incubation.
4; Reagent; 3 uL; CellTiter Glo (Promega).
5; Incubation; 5 min, room temperature
6; Detection; Luminescence, Viewlux PerkinElmer.
NOTES (numbers refer to Sequence numbers above)
1. Briefly, 5 ul of cell reagent was dispensed using a Multidrop Combi Dispenser. The NOMO1 and SEM cells were plated at 500 cells/well and the P12-Ichikawa line at 1000 cells/well.
2. After seeding the cells, 23 nL of MIPE 4.1 library compounds (in DMSO) were added to each plate using a Kalypsys 1536 Pintool dispenser. Bortezomib at final concentration of […] and DMSO were added to each plate as positive and negative controls respectively. For each screen, MIPE 4.1 compounds were added over an eleven-point concentration range […] in 3-fold dilutions.
3. Each plate was covered with a stainless steel gasketed lid to prevent evaporation and incubated for 48 hour at 37C, 95% relative humidity, and 5% CO2.
4-5. Three microliter CellTilter-GloTM luminescent substrate mix (Promega) reagent was added to the assay plate and incubated at room temperature for 5 min.
6. The luminescence signal was measured using a ViewLux (PerkinElmer) multiplate reader with a 2 second exposure time per plate. Data for each compound were normalized as percent viability such that measurements for DMSO and the empty well controls in each plate were defined as 100% and 0%, respectively.
Potency is the fitted concentration of half-maximal effect.

SMILES | viability | Potency
CC[C@H](C)C(=O)O[C@H]1C[C@H](O)C=C2C=C[C@H](C)[C@H](CC[C@@H](O)C[C@@H](O)CC(=O)O)[C@H]21 | 94.7% | 
O=C(C=CC#Cc1cccc(NS(=O)(=O)c2ccccc2)c1)NO |  | 2.09 µM (active)
O=C(NCc1ccncc1)C12C[C@H]3C[C@@H](C1)CC(c1ccc(Cl)cc1)(C3)C2 |  | 20.9 µM (active)
Oc1ccc(C2CNCCc3c2cc(O)c(O)c3Cl)cc1 (stereo not given) | 107% | 
CCOC(=O)Nc1ccc(NCc2ccc(F)cc2)nc1N | 103% | 
O=C1NC(=O)C(c2cnc3ccccn23)=C1c1cn2c3c(cc(F)cc13)CN(C(=O)N1CCCCC1)CC2 |  | 5.88 µM (active)
CC1(C)CC(=O)c2c(C(F)(F)F)nn(-c3ccc(C(N)=O)c(NC4CCC(O)CC4)c3)c2C1 (stereo not given) |  | 0.148 µM (active)
COCCCOc1ccnc(CS(=O)c2nc3ccccc3[nH]2)c1C (stereo not given) | 102% | 
Cc1c(CCOc2ccc(C(=O)O)cc2)c2cc(Cl)ccc2n1C(c1ccccc1)c1ccccc1 | 90.3% | 
Cc1onc(-c2ccccc2Cl)c1C(=O)N[C@@H]1C(=O)N2[C@@H]1SC(C)(C)[C@@H]2C(=O)O | 96.5% | 
O=C(OCC#CCSc1nnc(-c2cccc3ccccc23)o1)c1cc2ccccc2s1 | 97.4% | 
CNC1CCCN(c2c(F)cc3c(=O)c(C(=O)O)cn(C4CC4)c3c2OC)C1 (stereo not given) | 91.5% | 
Cc1ccc(C(C)(O)c2nc3ccccc3s2)c(C)c1 (stereo not given) |  | 18.7 µM (active)
CC(NCc1ccc2c(c1)nc(NC(=O)c1ccc(-c3cn[nH]c3)s1)n2CC(C)(C)O)C(C)(C)C (stereo not given) |  | 2.64 µM (active)
CC(=O)Oc1ccccc1C(=O)O | 118% | 
NCCS(=O)(=O)O | 93.9% | 
COc1cc2c(cc1OC)[C@@H]1C(=O)c3ccc4c(c3O[C@@H]1CO2)C=CC(C)(C)O4 |  | 18.7 µM (active)
CC(C)OC(=O)C(C(=O)OC(C)C)=C1SC=CS1 | 97.5% | 
COc1cc2c(Nc3ccc(Br)cc3F)ncnc2cc1OCC1CCN(C)CC1 | 102% | 
COc1ccc(-c2nc(N3CCOCC3)c3sc(CN(C)c4ncc(C(=O)NO)cn4)cc3n2)cn1 |  | 0.0235 µM (active)

SMILES | viability | Potency
COc1ccc(C=CC(=O)Nc2ccccc2C(=O)O)cc1OC | 103% | 
N#Cc1ccc(C(c2ccc(C#N)cc2)n2cncn2)cc1 | 95.9% | 
C[C@](N)(Cc1ccc(O)c(O)c1)C(=O)O | 99.2% | 
N#CC(c1ccnc(NCCc2cccnc2)n1)c1nc2ccccc2s1 (stereo not given) | 83.9% | 
NC[C@H](O)c1ccc(O)c(O)c1 | 102% | 
Cc1ccnc2c1NC(=O)c1cccnc1N2C1CC1 | 89% | 
Nc1ccn(C[C@@H](CO)OCP(=O)(O)O)c(=O)n1 | 102% [at 23.2 µM] | 
CCC[C@@H](C=O)NC(=O)[C@H](CC(C)C)NC(=O)[C@H](CC(C)C)NC(=O)OCc1ccccc1 (Cbz-Leu-Leu-[Nva]-aldehyde) |  | 3.32 µM (active)
CC(C)C(C)C=CC(C)C1CCC2C3=CC=C4CC(O)CCC4(C)C3CCC21C (stereo not given) | 98.8% | 
CCNC(=O)CCCC=CC[C@@H]1[C@H](C=CC(O)CCc2ccccc2)[C@@H](O)C[C@@H]1O (stereo not given in full) | 91.3% | 
CC1(C)Cc2c(-c3ccccc3)c(-c3ccc(Cl)cc3)c(CC(=O)O)n2C1 | 90% | 
CCc1ccc(C(=O)Nc2cc(CN3CCN(C)CC3)cc(C(F)(F)F)c2)cc1C#Cc1cnc2ccnn2c1 | 79.3% | 
CC1=CC(=O)c2ccccc2C1=O | 104% | 
COC(=O)[C@]12CCC(C)(C)C[C@@H]1[C@@H]1C(=O)C=C3[C@@]4(C)C=C(C#N)C(=O)C(C)(C)[C@@H]4CC[C@@]3(C)[C@]1(C)CC2 |  | 8.33 µM (active)
CCN(CC)CCOc1ccc(Nc2ncc3cc(-c4c(Cl)cccc4Cl)c(=O)n(C)c3n2)cc1 |  | 3.32 µM (active)
O=Nc1c(-c2c(O)[nH]c3cc(Br)ccc23)[nH]c2ccccc12 |  | 5.9 µM (active)
CNC(=O)c1ccc(Nc2ncc(C(F)(F)F)c(NCc3nccnc3N(C)S(C)(=O)=O)n2)cc1 | 94.3% | 
Cc1ccc(-n2nc(C(C)(C)C)cc2NC(=O)Nc2ccc(OCCN3CCOCC3)c3ccccc23)cc1 | 97.8% | 
c1cc(CN2CCCNCCNCCCNCC2)ccc1CN1CCCNCCNCCCNCC1 | 105% | 
Cc1cn[nH]c1 | 104% | 
